The panel holds about 83,000 compounds, 20% with a hit somewhere; the sample as a whole holds those more often.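 96-well plates, one dose, 48 hours. Percent growth reported; active if below 10.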 A number with no mark means an inactive call. Active and inactive are the calls of the source.
What follows are compounds tested on EKVX NSCLC (assay: NCI-60 one-dose screen, 48 h (100 = growth as untreated, 0 = no growth, -100 = all killed)). Conditions: 10 µM unless noted.

Structure (SMILES)	growth
CCCCN1C=CCN(CCCC)C1	47.5%
Cc1nn(-c2ccccc2)c(Cl)c1/C=N\N=c1/sc2ccccc2n1C	110%
COc1cc(CC(=O)n2ncc3ccc(N)cc32)cc(OC)c1OC	91.8%
Cn1cc(-c2nc(-c3c[nH]c4c(Cl)nccc34)cs2)c2cc(Br)ccc21	74.1%
CCNc1nc2ccc(Nc3ccnc4cc(Cl)ccc34)cc2[nH]1	89.9%
Cc1ncc(C(=O)Nc2ccc(CN3CCN(C)CC3)c(C(F)(F)F)c2)cc1C#Cc1cnc(N)cc1C#N	57.5%
COc1cc(/C=C\c2cc(/C=C\c3ccc(O)c(OC)c3)n(C(=O)COc3ccccc3)n2)ccc1O	28.1%
C[C@H](c1nc2ccc(N)cc2[nH]1)[C@H]1CC[C@H]2[C@@H]3CCC4=CC(=O)CC[C@]4(C)[C@H]3CC[C@]12C	85.6%
CC(c1ccccc1)C(C(=O)c1ccccc1)c1ccccc1 (centres undefined)	98.5%
N#CC1=C(N)Oc2c(ccc3ccccc23)C1c1ccccc1Cl (centres undefined)	65.3%
N#CC(C(=O)/C(=N/NC(=O)c1ccccc1O)C(C#N)c1ccccc1)c1ccccc1 (centres undefined)	76.7%
C[C@@H](Nc1ncnc2ccc(-c3cnc(N)nc3)cc12)c1ccc(F)cc1	36.7%
Cc1cccc(C)c1N=c1oc2ccc(Cl)cc2nc1-c1ccccc1O	78.8%
COc1cc(C2C3=C(COC3=O)N(CCO)c3cc4c(cc32)CCC4)cc(OC)c1OC (centres undefined)	29.6%
COc1cc2cc(Oc3cccc(NC(=O)Nc4cc(C(F)(F)F)cc(C(F)(F)F)c4)c3)c(C)nc2cc1OC	2.88% (active)
Cc1cc(Cl)nc(N(CCNc2ccnc3cc(Cl)ccc23)Cc2ccccn2)n1	61.4%
COc1ccc(C(=O)c2cc(OC)c(OC)c(OC)c2)cc1O	43.8%
N#C/C(=C\c1ccc([N+](=O)[O-])s1)c1nc2cc(Br)ccc2s1	-30.8% (active)
Brc1ccc2[nH]cc(-c3cncn3CCc3ccccc3)c2c1	36.6%

Structure (SMILES)	growth
Cc1c(C)c([N+](=O)[O-])c(C)c([N+](=O)[O-])c1C	103%
COc1ccc(C(=O)CC#N)cc1	126%
O=C(/C=C/c1c(-c2ccc(Cl)cc2)nn(-c2ccccc2)c1C(F)(F)F)c1ccc(Cl)cc1	94.8%
Cc1ccc(NS(=O)(=O)c2ccc(-c3cnc(C4CC4)o3)cc2)cc1C(F)(F)F	75.3%
CC(C)c1ccc(Nc2ccc3c(OCCCN4CCN(C)CC4)cccc3n2)cc1	80.7%
CCN(c1ccccc1)S(=O)(=O)c1cc([N+](=O)[O-])ccc1Cl	88.3%
C=C1C(=O)O[C@H]2[C@H]1CC/C(CNS(=O)(=O)c1cccc3ccccc13)=C\CC[C@@]1(C)O[C@@H]21	59.4%
COc1cc(C(=O)Nc2cc3c(cc2Oc2cc(C)cc(C)c2)C(=O)N(C)[C@@H](CC(=O)N(C)O)C(=O)N3)c(Br)c(OC)c1OC	-18.8% (active)
Cc1c2cc[nH]c(=O)c2c(C)c2c1[nH]c1cc(OCCN3CCN(C)CC3)ccc12	-2.81% (active)
Cn1cc(-c2csc(-c3c[nH]c4ccccc34)n2)c2ccnc(Cl)c21	79.6%
COc1ccc2nc(-c3ccc(-c4noc(-c5cc(OC)c(OC)c(OC)c5)n4)cc3)[nH]c2c1	91.9%
Cn1cc(-c2nc(-c3c[nH]c4c(Cl)nccc34)cs2)c2cc(F)ccc21	94.2%
O=C1NN(C(=O)c2ccccc2)C(c2ccc(Cl)c(Cl)c2)=C/C1=C\c1ccc([N+](=O)[O-])cc1	88.3%
COc1ccc(OC)c(CCn2cncc2-c2c[nH]c3ccccc23)c1	64.8%
N#Cc1c(-c2cccc([N+](=O)[O-])c2)nc(SCC(=O)c2ccc(Cl)cc2)[nH]c1=O	99.8%
COC(=O)c1ccc2c(c1)[n+](=O)c(C(C)=O)c(C(F)(F)F)n2[O-]	-46.3% (active)
C#Cc1cccc(NC(=O)Nc2cccc(NC(=O)CCl)c2)c1	102% [8.25 µM]
Cc1nc2sccn2c1-c1cn2ccsc2n1	80.5%

These compounds were tested on SN12C renal in the same assay as above. Conditions: 10 µM unless noted.

Structure (SMILES)	growth
CCCCN1C=CCN(CCCC)C1	34.8%
Cc1nn(-c2ccccc2)c(Cl)c1/C=N\N=c1/sc2ccccc2n1C	86.8%
COc1cc(CC(=O)n2ncc3ccc(N)cc32)cc(OC)c1OC	107%
Cn1cc(-c2nc(-c3c[nH]c4c(Cl)nccc34)cs2)c2cc(Br)ccc21	88.9%
CCNc1nc2ccc(Nc3ccnc4cc(Cl)ccc34)cc2[nH]1	75.3%
Cc1ncc(C(=O)Nc2ccc(CN3CCN(C)CC3)c(C(F)(F)F)c2)cc1C#Cc1cnc(N)cc1C#N	-5.62% (active)
COc1cc(/C=C\c2cc(/C=C\c3ccc(O)c(OC)c3)n(C(=O)COc3ccccc3)n2)ccc1O	15.7%
C[C@H](c1nc2ccc(N)cc2[nH]1)[C@H]1CC[C@H]2[C@@H]3CCC4=CC(=O)CC[C@]4(C)[C@H]3CC[C@]12C	88.3%
CC(c1ccccc1)C(C(=O)c1ccccc1)c1ccccc1 (centres undefined)	88.5%
N#CC1=C(N)Oc2c(ccc3ccccc23)C1c1ccccc1Cl (centres undefined)	22.2%
N#CC(C(=O)/C(=N/NC(=O)c1ccccc1O)C(C#N)c1ccccc1)c1ccccc1 (centres undefined)	52.5%
C[C@@H](Nc1ncnc2ccc(-c3cnc(N)nc3)cc12)c1ccc(F)cc1	33.9%
Cc1cccc(C)c1N=c1oc2ccc(Cl)cc2nc1-c1ccccc1O	86.9%
COc1cc(C2C3=C(COC3=O)N(CCO)c3cc4c(cc32)CCC4)cc(OC)c1OC (centres undefined)	23.9%
COc1cc2cc(Oc3cccc(NC(=O)Nc4cc(C(F)(F)F)cc(C(F)(F)F)c4)c3)c(C)nc2cc1OC	7.69% (active)
Cc1cc(Cl)nc(N(CCNc2ccnc3cc(Cl)ccc23)Cc2ccccn2)n1	52.6%
COc1ccc(C(=O)c2cc(OC)c(OC)c(OC)c2)cc1O	15.2%
N#C/C(=C\c1ccc([N+](=O)[O-])s1)c1nc2cc(Br)ccc2s1	-30.1% (active)
Brc1ccc2[nH]cc(-c3cncn3CCc3ccccc3)c2c1	59.1%

Structure (SMILES)	growth
Cc1c(C)c([N+](=O)[O-])c(C)c([N+](=O)[O-])c1C	102%
COc1ccc(C(=O)CC#N)cc1	94.1%
O=C(/C=C/c1c(-c2ccc(Cl)cc2)nn(-c2ccccc2)c1C(F)(F)F)c1ccc(Cl)cc1	88.1%
Cc1ccc(NS(=O)(=O)c2ccc(-c3cnc(C4CC4)o3)cc2)cc1C(F)(F)F	88.6%
CC(C)c1ccc(Nc2ccc3c(OCCCN4CCN(C)CC4)cccc3n2)cc1	91.3%
CCN(c1ccccc1)S(=O)(=O)c1cc([N+](=O)[O-])ccc1Cl	60.7%
C=C1C(=O)O[C@H]2[C@H]1CC/C(CNS(=O)(=O)c1cccc3ccccc13)=C\CC[C@@]1(C)O[C@@H]21	11.9%
COc1cc(C(=O)Nc2cc3c(cc2Oc2cc(C)cc(C)c2)C(=O)N(C)[C@@H](CC(=O)N(C)O)C(=O)N3)c(Br)c(OC)c1OC	-27.7% (active)
Cc1c2cc[nH]c(=O)c2c(C)c2c1[nH]c1cc(OCCN3CCN(C)CC3)ccc12	21%
Cn1cc(-c2csc(-c3c[nH]c4ccccc34)n2)c2ccnc(Cl)c21	76.5%
COc1ccc2nc(-c3ccc(-c4noc(-c5cc(OC)c(OC)c(OC)c5)n4)cc3)[nH]c2c1	80.7%
Cn1cc(-c2nc(-c3c[nH]c4c(Cl)nccc34)cs2)c2cc(F)ccc21	98.6%
O=C1NN(C(=O)c2ccccc2)C(c2ccc(Cl)c(Cl)c2)=C/C1=C\c1ccc([N+](=O)[O-])cc1	92.3%
COc1ccc(OC)c(CCn2cncc2-c2c[nH]c3ccccc23)c1	72%
N#Cc1c(-c2cccc([N+](=O)[O-])c2)nc(SCC(=O)c2ccc(Cl)cc2)[nH]c1=O	96.9%
COC(=O)c1ccc2c(c1)[n+](=O)c(C(C)=O)c(C(F)(F)F)n2[O-]	-34% (active)
C#Cc1cccc(NC(=O)Nc2cccc(NC(=O)CCl)c2)c1	-67.7% [8.25 µM] (active)
Cc1nc2sccn2c1-c1cn2ccsc2n1	93.6%
